“And” between values parts separate entries of the source, which are not always exact repeats. Identical values can stand only once. A number with no mark means an inactive call. Inconclusive results are not listed. A call without a number means that no potency is given here. More than one record can exist for a structure, and the calls need not agree. The source made the active and inactive calls. The call rests on the fitted dose curve; in most records, active means well fitted curve in the direction sought with a large enough effect; inconclusive means small, poorly fitted or top-dose-only effect, or another doubt; inactive means no such curve, though single readings can be large; an effect the other way counts as inactive or inconclusive.
What was measured:
[1] = biological target: Arylsulfatase A (Homo sapiens) (UniProt P15289); test: qHTS screen for enhancers of Arylsulfatase A (ASA1): LOPAC Validation Assay (AID 720538); settings: ASA enzyme activity, LOPAC qHTS enhancer assay; series mostly up to 57.5 µM
Chain of Arylsulfatase A (Homo sapiens) (P15289 whole entry, looked up): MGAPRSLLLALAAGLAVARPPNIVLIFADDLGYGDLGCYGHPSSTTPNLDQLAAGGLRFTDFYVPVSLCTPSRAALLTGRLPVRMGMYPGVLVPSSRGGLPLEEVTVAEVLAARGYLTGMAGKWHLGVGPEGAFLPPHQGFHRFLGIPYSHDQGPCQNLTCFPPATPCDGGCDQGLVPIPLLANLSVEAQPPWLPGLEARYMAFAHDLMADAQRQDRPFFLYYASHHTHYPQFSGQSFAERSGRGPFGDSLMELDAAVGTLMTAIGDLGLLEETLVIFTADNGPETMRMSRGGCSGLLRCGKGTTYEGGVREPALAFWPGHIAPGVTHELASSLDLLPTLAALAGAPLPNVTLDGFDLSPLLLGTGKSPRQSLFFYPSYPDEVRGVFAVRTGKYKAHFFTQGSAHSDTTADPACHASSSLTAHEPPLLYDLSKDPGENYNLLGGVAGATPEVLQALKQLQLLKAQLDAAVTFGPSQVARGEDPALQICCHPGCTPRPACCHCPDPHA
Summary of the method: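 MLD patient fibroblasts (SV40, ASA-I179S), 1536-well; adhere 6 hrs; cpd 48h, 37 degree C, 5% CO2; pNCS 0.5mM final in lysis buffer, 14h RT; stop 1N NaOH final; fluor. Ex525/Em598.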

[2] = qHTS for compounds that reverse cellular toxicity of Amyloid beta (A-beta) peptide in yeast: LOPAC Validation Assay (AID 720559); settings: yeast expressing A-beta; series mostly up to 46.1 µM
Summary of the method: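 Medium dispensed, compounds pinned, A-beta yeast suspension added; plates held at 30 C for 48 hr; absorbance measured at 600 nm to gauge growth; values scaled between DMSO and FeCl3/clioquinol (equimolar) controls.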

[3] = qHTS for Activators of Parkin Expression: LOPAC Validation Assay (NLuc Reporter) (AID 720572); settings: Parkin promoter NanoLuc reporter cells, luminescence; series mostly up to 46.1 µM
Summary of the method: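 Parkin promoter-driven FLuc/NLuc neuronal reporter cells; 24 h plating, 7-pt dose response, 24 h at 37 C/5% CO2; FLuc then NanoLuc reagent, 10 min each, luminescence; DMSO/positive control normalized.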

[4] = biological target: T1, Hexokinase-4 (Homo sapiens) + Glucokinase regulatory protein (Homo sapiens) (UniProt P35557+Q14397); test: qHTS assay for inhibitors of recombinant human GCK-GKRP interaction: Diaphorase-coupled assay (AID 743205); settings: G6PDH/diaphorase resorufin fluorescence; series mostly up to 57.5 µM
T1 sequence (P35557 whole entry, looked up): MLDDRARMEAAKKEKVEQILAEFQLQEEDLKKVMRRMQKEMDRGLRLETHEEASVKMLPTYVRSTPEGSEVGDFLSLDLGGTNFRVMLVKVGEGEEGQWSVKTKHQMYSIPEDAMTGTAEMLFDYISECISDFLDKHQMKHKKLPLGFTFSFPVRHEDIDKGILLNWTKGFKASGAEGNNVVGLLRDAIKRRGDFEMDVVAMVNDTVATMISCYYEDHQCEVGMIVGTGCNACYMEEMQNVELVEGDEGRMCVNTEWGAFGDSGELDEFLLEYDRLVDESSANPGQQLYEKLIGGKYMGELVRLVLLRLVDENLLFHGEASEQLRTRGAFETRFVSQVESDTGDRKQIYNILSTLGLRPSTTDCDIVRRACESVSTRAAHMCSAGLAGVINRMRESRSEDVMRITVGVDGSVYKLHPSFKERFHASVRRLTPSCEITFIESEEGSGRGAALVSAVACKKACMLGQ
T1 sequence (Q14397 whole entry, looked up): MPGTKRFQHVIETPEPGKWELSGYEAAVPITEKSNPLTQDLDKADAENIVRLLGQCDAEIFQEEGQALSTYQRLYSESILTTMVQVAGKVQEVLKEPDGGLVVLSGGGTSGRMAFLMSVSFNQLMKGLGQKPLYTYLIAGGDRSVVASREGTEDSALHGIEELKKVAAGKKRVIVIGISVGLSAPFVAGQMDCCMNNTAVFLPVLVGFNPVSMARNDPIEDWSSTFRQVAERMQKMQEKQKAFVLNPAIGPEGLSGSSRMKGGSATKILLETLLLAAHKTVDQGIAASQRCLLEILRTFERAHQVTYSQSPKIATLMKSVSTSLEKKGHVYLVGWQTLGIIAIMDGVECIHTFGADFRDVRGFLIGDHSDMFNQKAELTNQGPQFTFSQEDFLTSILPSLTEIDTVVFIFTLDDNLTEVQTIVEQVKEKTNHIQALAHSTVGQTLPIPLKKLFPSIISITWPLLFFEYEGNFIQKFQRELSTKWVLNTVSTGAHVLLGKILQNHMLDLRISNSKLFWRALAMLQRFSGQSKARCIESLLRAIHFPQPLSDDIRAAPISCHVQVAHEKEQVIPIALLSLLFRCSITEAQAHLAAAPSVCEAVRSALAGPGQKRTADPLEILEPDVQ
Summary of the method: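 25 mM Hepes pH 7.6, 5 mM glucose, 0.4 mM ATP, 4 U/ml G6PDH; 10 nM each GST-GCK/FLAG-GKRP. Kinetic fluorescence read, 1/min × 30 min. Normalized: DMSO ± enzyme = max/min.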

[5] = biological target: T1, Hexokinase-4 (Homo sapiens) + Glucokinase regulatory protein (Homo sapiens); test: qHTS assay for inhibitors of recombinant human GCK-GKRP interaction: ADP-Glo assay (AID 743206); settings: ADP-Glo luminescence, 60 min, 0% = vehicle-only wells with enzyme present; series mostly up to 76.9 µM
Summary of the method: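 GST-GCK and FLAG-GKRP (15 nM each in the dispensed mix, with 2 uM S6P) react with 0.4 mM ATP and 5 mM glucose (final) in Hepes pH 7.6 for 60 min at room temperature. ADP is measured by ADP-Glo luminescence.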

[6] = biological target: T1, Hexokinase-4 (Homo sapiens) + Glucokinase regulatory protein (Homo sapiens); test: qHTS assay for inhibitors of recombinant human GCK-GKRP interaction: HTRF assay (AID 743207); settings: recombinant GCK-GKRP HTRF binding, 60 min, with sorbitol-6-phosphate; series mostly up to 57.5 µM
Summary of the method: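 5 nM GST-GCK + 5 nM FLAG-GKRP + 2 uM S6P, pH 7.1 buffer (25 mM Hepes, 2 mM MgCl2, 25 mM KCl, 1 mM DTT, Tween/BSA); pin-transferred cpd; anti-FLAG XL665/anti-GST K; 60 min RT; HTRF.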

[7] = qHTS Assay for Identifying Gametocytocidal Compounds (AID 743244); further: potency means the concentration at half of the fitted maximal effect;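 on max response: actives lower the fluorescent signal which means gametocytes are killed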; settings: P. falciparum 3D7 stage III-V gametocytes, alamarBlue, 72 h; max response: hits give low values
Summary of the method: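 Fluorescence at Ex 525/Em 598 nm, recorded 24 h after alamarBlue addition, reports residual metabolic activity of 3D7 gametocytes (stages III–V) following 72 h compound exposure at 37 °C, 5% CO2.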

[8] = qHTS for Activators of Parkin Expression: LOPAC Validation Assay (FLuc Reporter) (AID 720573); settings: Cell line, PRKN promoter firefly luciferase reporter, vehicle wells = 0, positive control = 100%; series mostly up to 46.1 µM
Summary of the method: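 Cells seeded, 24 h; compounds pinned, 7-pt dose response; 24 h at 37 C/5% CO2; volume reduced; FLuc reagent 10 min RT; luminescence read. Normalization: DMSO = 0, positive control = 100%.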

Structure (SMILES) | Potency [1] | outcome [2] | Potency [3] | outcome [4] | outcome [5] | Potency [6] | max response [7] | outcome [8] | Potency [7]
CO[C@@]1(NC(=O)CSCC#N)C(=O)N2C(C(=O)O)=C(CSc3nnnn3C)CS[C@@H]21 | inactive | inactive | inactive | inactive | inactive | inactive | 0.458% and 21.8% |  | 
CC[N+](C)(C)c1cccc(O)c1 | inactive |  |  |  | inactive | inactive | 22.6% and 18% |  | 
CCN(CC)CCOCCOC(=O)C1(c2ccccc2)CCCC1 | inactive |  |  |  | inactive | inactive |  |  | 
CN/C(=C\[N+](=O)[O-])NCCSCc1ccc(CN(C)C)o1 | inactive | inactive | inactive |  |  |  | 33.4% | inactive | 
CCn1nc(C(=O)O)c(=O)c2cc3c(cc21)OCO3 | inactive |  |  |  |  |  | 3.16% and -5.51% |  | 
CC(C)(C)c1ccc(C(=O)CCCN2CCC(OC(c3ccccc3)c3ccccc3)CC2)cc1 | inactive | inactive | inactive | inactive | inactive | inactive |  |  | 
CC1=NS(=O)(=O)c2cc(Cl)ccc2N1 | inactive |  |  |  | inactive | inactive | 4.85% |  | 
Cc1nnc(SCC2=C(C(=O)O)N3C(=O)[C@@H](NC(=O)Cn4cnnn4)[C@H]3SC2)s1 | inactive | inactive | inactive |  | inactive | inactive | 5.06% and 32.1% | inactive | 
CCCOc1ccccc1-c1nc2n[nH]nc2c(=O)[nH]1 | inactive | inactive | inactive | inactive | inactive | inactive | -5.53% and 14.3% |  | 
OCCN1CCN(CC/C=C2/c3ccccc3Sc3ccc(C(F)(F)F)cc32)CC1 |  | inactive | inactive | inactive | inactive | inactive |  | inactive | 
CC(C)[N+](C)(CCOC(=O)C1c2ccccc2Oc2ccccc21)C(C)C | inactive | inactive | inactive | inactive | inactive | inactive | -5.05% and 11.3% |  | 
NC(=O)c1cn(Cc2c(F)cccc2F)nn1 | inactive | inactive | inactive | inactive | inactive | inactive | 3.65% and -7.75% |  | 
CC(C)NCC(O)c1cc(O)cc(O)c1 (stereo unspecified) | inactive |  |  |  | inactive | inactive | 4.9% and 20.6% |  | 
CN(C)C(=O)Oc1ccc[n+](C)c1 | inactive |  |  | inactive | inactive | inactive | -5.59% and 6.64% |  | 
OCCN1CCN(CCCN2c3ccccc3C=Cc3ccccc32)CC1 | inactive | inactive | inactive |  | inactive | inactive | -7.06% and 7.36% | inactive | 11.2 µM (active)
COCCc1ccc(OCC(O)CNC(C)C)cc1 (stereo unspecified) | inactive |  |  | inactive | inactive | inactive | -3.26% and -1.45% and -10.9% |  | 
NC(N)=NC(=O)Cc1c(Cl)cccc1Cl | inactive | inactive | inactive | inactive | inactive | inactive | 5.89% and 26.9% |  | 
CN1C(=O)CC[C@H]1c1cccnc1 | inactive | inactive | inactive | inactive | inactive | inactive | 3.71% and 23.6% |  | 
Fc1ccc(C(c2ccc(F)cc2)N2CCN(C/C=C/c3ccccc3)CC2)cc1 | inactive |  |  | inactive | inactive | inactive | 16.8% and 11% |  | 
CCCN(CCC)CCc1cccc2c1CC(=O)N2 | inactive | inactive | inactive | inactive | inactive | inactive | 3.57% and 20.6% |  | 
CCN(Cc1ccncc1)C(=O)C(CO)c1ccccc1 (stereo unspecified) | inactive | inactive | inactive |  | inactive | inactive | 10.4% and 27% |  | 
COc1ccc2c(c1OC)C(=O)O[C@@H]2[C@H]1c2c(cc3c(c2OC)OCO3)CCN1C | inactive | inactive |  |  | inactive | inactive | -4.58% and 10.4% | inactive | 

Structure (SMILES) | Potency [1] | outcome [2] | Potency [3] | outcome [4] | outcome [5] | Potency [6] | max response [7] | outcome [8] | Potency [7]
COc1ccc(CCN(C)CCCC(C#N)(c2cc(OC)c(OC)c(OC)c2)C(C)C)cc1OC (stereo unspecified) | inactive | inactive | inactive |  | inactive | inactive | 12.4% and 4.11% | inactive | 
Cc1cccc(C)c1NC(=O)C(C)N (stereo unspecified) | inactive |  |  | inactive | inactive | inactive | 6.83% and 24.8% |  | 
CN1CCN(C2=Nc3ccccc3Oc3ccc(Cl)cc32)CC1 | inactive | inactive | inactive |  | inactive | inactive | 15.1% and -7.99% |  | 
O=C(O)CP(=O)(O)O | inactive | inactive | inactive | inactive | inactive | inactive | -7.11% and 18.5% |  | 
Nc1c2c(nc3ccccc13)CCCC2O (stereo unspecified) | inactive | inactive | inactive | inactive | inactive | inactive | -3.49% and -6.56% |  | 
CC(C)(C)NCC(O)c1cc(O)cc(O)c1 (stereo unspecified) | inactive | inactive | inactive |  | inactive | inactive | -9.6% and 12.9% |  | 
Cc1scc2c1N(C(=O)CN1CCN(C)CC1)c1ccccc1NC2=O | inactive | inactive | inactive | inactive | inactive | inactive | 11.1% and 13% |  | 
Cc1ccc(/C(=C\CN2CCCC2)c2ccccn2)cc1 | inactive | inactive | inactive |  |  |  | 24.5% and 21.6% |  | 
O=C(O)CN(CCN(CC(=O)O)CC(=O)O)CCN(CC(=O)O)CC(=O)O |  | inactive | inactive |  | inactive | inactive | 13% and 27.1% | inactive | 
Brc1c(NC2=NCCN2)ccc2nccnc12 |  | inactive | inactive |  | inactive | inactive | -8.09% and 19.7% | inactive | 
COc1cc2c(cc1OC)-c1cc(=Nc3c(C)cc(C)cc3C)n(C)c(=O)n1CC2 |  | inactive | inactive |  | inactive | inactive | 25.2% | inactive | 
NC1=NCC2c3ccccc3Cc3ccccc3N12 (stereo unspecified) |  | inactive | inactive | inactive | inactive | inactive | -4.93% and 13.9% |  | 
C=CCc1ccccc1OCC(O)CNC(C)C (stereo unspecified) |  | inactive | inactive | inactive | inactive | inactive | 17.2% | inactive | 
NCCCNCCSP(=O)(O)O |  | inactive | inactive | inactive | inactive | inactive | 4.77% and 12.2% |  | 
C[C@]12CC[C@@H]3c4ccc(O)cc4C[C@@H](CCCCCCCCCS(=O)CCCC(F)(F)C(F)(F)F)[C@H]3[C@@H]1CC[C@@H]2O (stereo partly specified) |  | inactive | inactive | inactive | inactive | inactive |  |  | 
O=C1CC2(CCCC2)CC(=O)N1CCCCN1CCN(c2ncccn2)CC1 |  | inactive | inactive | inactive | inactive | inactive |  | inactive | 
O=C(CCNNC(=O)c1ccncc1)NCc1ccccc1 |  | inactive | inactive | inactive | inactive | inactive | -0.149% and 4.87% |  | 
COCC(=O)O[C@]1(CCN(C)CCCc2nc3ccccc3[nH]2)CCc2cc(F)ccc2[C@@H]1C(C)C |  | inactive | inactive | inactive | inactive | inactive |  |  | 2.64 µM (active) and 1.41 µM (active)
CN(C)CCCN1c2ccccc2Sc2ccc(C(F)(F)F)cc21 |  | inactive | inactive | inactive | inactive | inactive |  |  | 
CCN(CC)CCNC(=O)c1ccc(NC(C)=O)cc1 |  | inactive | inactive |  | inactive | inactive | 11.5% and -3.43% | inactive | 
C#CCN(C)CCCOc1ccc(Cl)cc1Cl |  | inactive | inactive | inactive | inactive | inactive | -2.39% and 17.1% |  | 

From PubChem BioAssay (NCATS)
